# Compounds without any hit were thinned out: in the full panel of roughly 79,000, 15% have a hit. A number with no mark means an inactive call. The source made the active and inactive calls. No stated cut-off is given here; in the data, active means growth inhibition above about 70%; inactive means the rest.
# Assays:
# [1] = NCI Yeast Anticancer Drug Screen. Data for the rad50 strain (AID 155);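 further: 0% = growth of vehicle-only cultures of the same strain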; settings: S. cerevisiae rad50 strain growth inhibition; at 50.0 µM; active compounds read high
# Outline: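 Vehicle-treated cultures provide the reference for the growth inhibition reported for compound-exposed, repair-deficient yeast.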
# [2] = NCI Yeast Anticancer Drug Screen. Data for the mec2-1 strain (AID 157); settings: S. cerevisiae mec2-1 strain, at 50.0 µM, active compounds read high
# Outline: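 Strain: mec2-1 (DNA repair/cell cycle alteration). Compound exposure, then growth measured; inhibition expressed relative to vehicle.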
# [3] = NCI Yeast Anticancer Drug Screen. Data for the sgs1 mgt1 strain (AID 161);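 further: 0% = growth of cultures given vehicle only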; settings: S. cerevisiae sgs1 mgt1 strain, at 50.0 µM, active compounds read high
# Outline: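 Mutant yeast exposed to compound; growth scored against vehicle-only wells.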
# [4] = NCI Yeast Anticancer Drug Screen. Data for the cln2 rad14 strain (AID 165);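 further: 0% = growth equal to vehicle treated cultures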; settings: S. cerevisiae cln2 rad14 strain, at 50.0 µM, active compounds read high
# Outline: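 Compounds are applied to the cln2 rad14 yeast strain, and growth is then compared with that of vehicle-treated cultures to give inhibition.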
# [5] = NCI Yeast Anticancer Drug Screen. Data for the bub3 strain (AID 167); settings: S. cerevisiae bub3 mutant strain, at 50.0 µM, active compounds read high
# Outline: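 Mutant yeast screening strain plus compound; vehicle-treated cultures serve as the 0% inhibition reference.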
# [6] = NCI Yeast Anticancer Drug Screen. Data for the mlh1 rad18 strain (AID 175); settings: S. cerevisiae mlh1 rad18 strain growth inhibition; at 50.0 µM; active compounds read high
# Outline: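 Read-out is yeast growth inhibition, calculated against vehicle-only controls. The compound was applied to a strain engineered with DNA damage repair alterations.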
Compound,growth inhibition [1],growth inhibition [2],growth inhibition [3],growth inhibition [4],growth inhibition [5],growth inhibition [6]
O=C(O)CCC(NC(=O)c1ccc(Nc2nc3ccc(C(F)(F)F)cc3nc2-c2ccccc2)cc1)C(=O)O (stereo unspecified),-11.5%,11.9%,4.75%,-8.75%,1.25%,-0.05%
CC1(C)OC2(CC1C1(C)C=CC(=O)O1)CC1C(O)(CCC34CC13C(=O)OC4c1ccoc1)O2 (stereo unspecified),3.95%,-17.3%,3.15%,6.2%,-3.1%,10.2%
Cc1ccc(S(=O)(=O)Oc2c(Cl)cc(Cl)cc2Cl)cc1,-2.4%,9.35%,26.4%,-19.1%,24.8%,29.8%
O=P(CCCCCCCCCCP(=O)(c1ccccc1)c1ccccc1)(c1ccccc1)c1ccccc1,-11%,2.6%,23.5%,9.55%,2.3%,29.5%
CCOC(=O)/C(=C\c1cc(C)c(OC(C)=O)c(OC)c1)NC(=O)c1ccccc1,-17.1%,-15.2%,-11.1%,0.1%,-3.45%,-4.25%
CC(C)CCC[C@@H](C)[C@H]1CC[C@H]2C3=CC=C4C[C@H](OC(=O)c5ccccc5)CC[C@]4(C)[C@H]3CC[C@]12C,0.4%,5.5%,11%,3.7%,-1.25%,-10.2%
CC(C)COc1ccc(O)cc1,8.95%,-3.55%,-16.5%,-43.5%,-11%,3.35%
COc1ccc(-c2cc(=O)c3cc(C)c(C)c(C(=O)O)c3o2)cc1,-10.5%,-2.95%,-5.4%,10.8%,-8.7%,0.75%
COc1cc(/C=C2\N=C(C)N(n3c(-c4ccccc4)nc4ccccc4c3=O)C2=O)cc(OC)c1OC,-20.4%,19.6%,29.6%,2.7%,16.2%,7.3%
Nc1cccc(CC(NC(=O)c2ccccc2)C(=O)O)c1 (stereo unspecified),-16.4%,2.1%,12.1%,-4.3%,28.6%,-22.7%
O=c1nc(N2CCCCCCC2)ccn1C1OC(CO)C(O)C1O (stereo unspecified),4.85%,14.6%,8.95%,6.75%,6.85%,8.5%
CCCN1C(=O)CN(S(=O)(=O)c2ccc(Cl)cc2)C1=O,-1.1%,4.05%,3.6%,-8%,-1.25%,-46.9%
CC(=O)Oc1ccc(Nn2c3ccccc3c3ccccc32)c(C)c1,56.6%,47.9%,36.1%,54.6%,41.4%,43%
CC(=O)[CH-]C(=O)c1ccccc1.CC(=O)[CH-]C(=O)c1ccccc1.CC12CC3(C)CC(C)(C1)CC([O-])(C2)C3.CC[O-].[Ti+4],15.1%,21.8%,28.6%,23.8%,8.55%,18%
COc1ccc(NC(=O)C(=O)C2NC(=S)NC2=O)c(OC)c1 (stereo unspecified),34.4%,16.5%,11.6%,15.3%,3%,3.2%
Cc1nc(/C=C2\C(=O)C=Cc3ccccc32)c(O)o1,7.85%,-6.3%,8.35%,-63%,16%,0.3%
Cc1cc(C)c(C#N)c(N)n1,-0.8%,-12.8%,-14.3%,-17.9%,7.7%,-14.9%
COC(=O)C1CC=CCC1 (stereo unspecified),23.1%,-8.05%,6.85%,14.2%,1.15%,32.4%
CCC(=O)[CH-]C(=O)CC.CCC(=O)[CH-]C(=O)CC.[Cu+2],10.9%,-1.9%,10.2%,-39.4%,-17.6%,0%
COc1cc(C2OCC3C(c4ccc(O)c(OC)c4)OCC23)ccc1O (stereo unspecified),6%,-20.4%,10.9%,23.4%,0.2%,14.6%
C=C1CC2C(=O)N(c3ccccc3)C(=O)C2CC1n1[nH]c(=O)n(Cc2ccccc2)c1=O (stereo unspecified),3.8%,3.1%,9.65%,-29.8%,15.7%,-5.7%

Compound,growth inhibition [1],growth inhibition [2],growth inhibition [3],growth inhibition [4],growth inhibition [5],growth inhibition [6]
O=C1c2cn[nH]c2C(c2ccccc2)N1c1ccccc1 (stereo unspecified),44.1%,6.8%,22.6%,24.3%,27.9%,38.9%
NC(N)=NS(=O)(=O)c1ccc(NC(=O)c2cccn3c(=O)c4ccccc4nc23)cc1,-6.9%,-2.5%,30.3%,11.7%,-9.4%,-20.9%
CNc1nc(SCc2ccccc2)c2ncn(C3OC(CO)C(O)C3O)c2n1 (stereo unspecified),11.3%,4.8%,16.9%,19.9%,4.95%,17.9%
COC(=O)c1n[nH]n(Cc2cccs2)c1=O (tested in a mixture with another compound),14.8%,13.9%,16.1%,-0.85%,10.6%,26.2%
COc1ccccc1C(=O)N/N=C\c1c[nH]c2ccccc12,-3.35%,2.05%,-4.85%,-6.25%,-5.15%,-8.3%
CC(=O)NCCCOc1ccc(N)cc1,-3.7%,4.05%,-0.4%,-27.1%,-2.3%,-11.9%
CCCCNC(=O)OCCN(C)CCOC(=O)NCCCC,-15.7%,-21.9%,-17.2%,3.05%,6.2%,3.55%
CC(=O)NNc1nc(C)c(C(=O)/C=C/C=C/c2ccccc2)s1,-3.8%,39%,10.7%,10.3%,13.1%,-21.8%
CC1=CCCCC1=O,-7.25%,-4.35%,5.6%,2.4%,-12.9%,-4.15%
O=C(Nc1cc(Cl)c(Oc2ccc(Cl)cc2)cc1S(=O)(=O)O)Nc1cccc(Cl)c1Cl,99% (active),99.5% (active),99.6% (active),98.2% (active),98.7% (active),99.4% (active)
COc1ccc(/C=C2\N=C(c3ccc(Cl)cc3)OC2=O)cc1Br,10.2%,-2.15%,21.5%,5%,12.8%,17.3%
C/C=C/C1OCC(C)(C)CO1,-0.8%,22.9%,-12.9%,-46.8%,-24.7%,-1.5%
CCOC(=O)C1=CC(C)(C(=O)OCC)Nc2c(nc(SC)n(C)c2=O)N1 (stereo unspecified),-19.4%,-21.2%,-16.3%,16.8%,-1.55%,14.2%
CCN(CC)C(=O)CN,8.9%,0.6%,9.1%,-3.05%,3.3%,-8.15%
CNc1ncnc2nc(C)c(C)nc12,-14.1%,35.6%,-7.4%,8.4%,-6.05%,18.7%
CCNc1nnc(-c2nsc3ccccc23)s1,-12.7%,-36.1%,-10.1%,-11.5%,-27.5%,-18.9%
CC(=O)OC1C=CC(OC(C)=O)C2C1[C@H]1C3C=CC=CC3[C@@H]2S1=O (stereo partly specified),-36.8%,-35.8%,-17.2%,-6.5%,6.25%,-27.1%
O=C(Nc1ccccc1O)c1ccc(Cl)c(Cl)c1,-7.6%,32%,33.2%,-23.2%,49%,36.2%
Cn1c2ccccc2c2ccc3c(c21)C(=O)C(c1ccccc1)=CC3=O,19.7%,-21.2%,-10.3%,17.6%,-28.3%,-5.85%
[N-]=[N+]=Nc1nn2cnnc2c2[nH]c3ccccc3c12,46%,0.65%,4.25%,-1.4%,-14.9%,16.1%
